Structures are written as SMILES. Compounds without any hit were thinned out: in the full panel of roughly 83,000, 20% have a hit.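 Assay: single dose, 48 h. Readout: percent growth (0 = no net growth; negative = cell death). Active: <10.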 Values without a mark were called inactive. Activity calls are given as the source filed them.

Some test systems named below: NCI-H23 lung; NCI-H226 lung; NCI-H322M lung; HOP-62 NSCLC; NCI-H460 lung; NCI-H522 lung; A549/ATCC NSCLC; 786-0 renal; COLO 205 colon; DU-145 prostate; K-562 leukemia; MALME-3M melanoma; MDA-MB-231 breast; RXF 393 renal; SF-268 CNS; SF-295 CNS; SF-539 CNS; UACC-257 melanoma; M14 melanoma; HCT-15 colon.
Assay in all cases: NCI-60 one-dose screen, 48 h (100 = growth as untreated, 0 = no growth, -100 = all killed)
What all share (details): 10 µM

Consider `CCCCOC(=O)Oc1ccc(C(=O)Oc2ccc(OCC)cc2)cc1`, for which the growth in the assay on NCI-H23 lung is 99.9%; with NCI-H226 lung it was 92.7%; in the assay with NCI-H322M lung it was 98.6%; in the assay on HOP-62 NSCLC it was 113%; in the assay on NCI-H460 lung it was 106%; in the assay with NCI-H522 lung it was 82.7%. Also, the growth is 85.6% in the assay on A549/ATCC NSCLC; 96.7% in the assay with 786-0 renal; 118% with COLO 205 colon; 97.7% with DU-145 prostate; 109% in the assay on K-562 leukemia; 109% with MALME-3M melanoma. In addition, the growth is 97.9% with MDA-MB-231 breast; 102% in the assay on RXF 393 renal; 95.5% in the assay with SF-268 CNS; 109% in the assay on SF-295 CNS; 86.2% in the assay with SF-539 CNS; 99.5% in the assay with UACC-257 melanoma. Further, the growth in the assay with M14 melanoma is 96.7%; in the assay on HCT-15 colon, 102%.
As for `N#Cc1ncc(-c2cc(F)c(F)c(F)c2)c(NC2CCCCCC2)n1`, the growth is 92.9% with NCI-H23 lung; 94.6% with NCI-H226 lung; 105% in the assay on NCI-H322M lung; 100% in the assay with HOP-62 NSCLC; 95.7% with NCI-H460 lung; 94.8% with NCI-H522 lung. Further, the growth is 95.8% with A549/ATCC NSCLC; 101% with 786-0 renal; 88.5% in the assay on COLO 205 colon; 108% in the assay with DU-145 prostate; 92% with K-562 leukemia; 131% in the assay on MALME-3M melanoma. Also, the growth in the assay on MDA-MB-231 breast is 91.7%; in the assay with RXF 393 renal, 84.7%; in the assay on SF-268 CNS, 82.3%; in the assay with SF-295 CNS, 89.3%; in the assay with SF-539 CNS it was 97.5%; with UACC-257 melanoma, 93.6%. The growth with M14 melanoma was 101%; with HCT-15 colon, 85.2%.
`CCOC(=O)C1(CC(C)C)CCOC1=O` (stereo not given): the growth in the assay on NCI-H23 lung is 102%; in the assay with NCI-H226 lung, 106%; in the assay with NCI-H322M lung, 104%; with HOP-62 NSCLC, 109%; in the assay with NCI-H460 lung it was 103%; in the assay on NCI-H522 lung it was 100%. The growth in the assay with A549/ATCC NSCLC is 94.8%; in the assay with 786-0 renal, 107%; in the assay with COLO 205 colon, 115%; with DU-145 prostate it was 105%; in the assay on K-562 leukemia, 97.8%; with MALME-3M melanoma, 101%. Moreover, the growth is 109% with MDA-MB-231 breast; 118% in the assay with RXF 393 renal; 98.7% in the assay on SF-268 CNS; 99.5% with SF-295 CNS; 97.7% in the assay on SF-539 CNS; 97.7% with UACC-257 melanoma. Also, the growth in the assay on M14 melanoma is 106%; with HCT-15 colon, 96.7%.
For `COc1ccc(Nc2nc3ccc(NC(=O)NC4CCCCC4)cc3[nH]c2=O)cc1`, the growth in the assay on NCI-H23 lung was 94.1%; in the assay on NCI-H226 lung it was 94.5%; in the assay on NCI-H322M lung it was 96.1%; in the assay on HOP-62 NSCLC, 83.9%; in the assay on NCI-H460 lung, 102%; with NCI-H522 lung, 87.3%. Also, the growth with A549/ATCC NSCLC was 89.5%; with 786-0 renal it was 72.7%; in the assay on COLO 205 colon it was 112%; in the assay with DU-145 prostate, 107%; with K-562 leukemia, 77.1%; in the assay with MALME-3M melanoma, 102%. The growth in the assay with MDA-MB-231 breast is 70.8%; in the assay on RXF 393 renal, 48.1%; with SF-268 CNS it was 91.4%; in the assay with SF-295 CNS, 82.6%; with SF-539 CNS it was 68.8%; in the assay with UACC-257 melanoma it was 90.4%. Also, the values for the growth in the assay with M14 melanoma and in the assay with HCT-15 colon were 103% and 83.2%, respectively.
Regarding `CN(Cc1ccccc1)Cc1ccc([N+](=O)[O-])cc1I`, the growth in the assay on NCI-H23 lung was 107%; in the assay on NCI-H226 lung, 94.5%; in the assay on NCI-H322M lung, 92.9%; in the assay on HOP-62 NSCLC it was 101%; with NCI-H460 lung it was 97.3%; in the assay on NCI-H522 lung, 86.7%. For the same molecule, the growth in the assay on A549/ATCC NSCLC was 93.6%; in the assay on 786-0 renal, 97.8%; in the assay on COLO 205 colon, 104%; in the assay on DU-145 prostate, 95.6%; with K-562 leukemia it was 91.7%; with MALME-3M melanoma it was 84%. For the same molecule, the growth in the assay on MDA-MB-231 breast was 101%; in the assay on RXF 393 renal, 88.2%; in the assay with SF-268 CNS, 98%; in the assay on SF-295 CNS it was 104%; in the assay with SF-539 CNS it was 100%; with UACC-257 melanoma it was 103%. Besides, the results for the growth in the assay on M14 melanoma and in the assay on HCT-15 colon were 102% and 92.2%, respectively.
For `CC(C)N(CCNc1nc(C(Cl)(Cl)Cl)nc2cc(Cl)ccc12)C(C)C`, the growth with NCI-H23 lung was -0.581% (active); in the assay with NCI-H226 lung it was 0.531% (active); in the assay on NCI-H322M lung it was 33.5%; in the assay on HOP-62 NSCLC, -41.4% (active); with NCI-H460 lung, -45.6% (active); in the assay with NCI-H522 lung it was -68.4% (active). Also, the growth with A549/ATCC NSCLC was -41.6% (active); with 786-0 renal it was -76.4% (active); in the assay with COLO 205 colon, -89.8% (active); with DU-145 prostate, -15% (active); in the assay on K-562 leukemia, -53.9% (active); with MALME-3M melanoma, -28% (active). Further, the growth was -66.4% (active) in the assay with MDA-MB-231 breast; -19% (active) in the assay with RXF 393 renal; 0.341% (active) in the assay on SF-268 CNS; -64.9% (active) in the assay with SF-295 CNS; -33.7% (active) with SF-539 CNS; -64.7% (active) in the assay with UACC-257 melanoma. Further, the growth in the assay with M14 melanoma is -68.7% (active); with HCT-15 colon, -38.4% (active).
With `COc1ccc(-c2cc(-c3ccc(N(C)C)cc3)c(C#N)c(N3CCCC3)n2)cc1`, the growth in the assay with NCI-H23 lung is 93.6%; in the assay on NCI-H226 lung, 82.5%; in the assay with NCI-H322M lung, 92.3%; in the assay with HOP-62 NSCLC, 99.7%; with NCI-H460 lung, 69.9%; in the assay on NCI-H522 lung, 69.4%. Further, the growth with A549/ATCC NSCLC was 77.2%; in the assay with 786-0 renal it was 95.6%; in the assay on COLO 205 colon, 65.9%; in the assay on DU-145 prostate, 86.8%; in the assay on K-562 leukemia, 69.3%; with MALME-3M melanoma, 122%. In addition, the growth is 64.1% with MDA-MB-231 breast; -2.09% (active) in the assay with RXF 393 renal; 96.7% in the assay on SF-268 CNS; 93.8% with SF-295 CNS; 88.8% with SF-539 CNS; 88% in the assay with UACC-257 melanoma. Moreover, the growth is 73.3% in the assay on M14 melanoma and 71.4% in the assay with HCT-15 colon.
In the case of `O=c1[nH]c2ccc(Cl)cc2c2ccccc12`, the growth is 86.6% in the assay on NCI-H23 lung; 85.1% in the assay on NCI-H226 lung; 42.5% with NCI-H322M lung; 72.2% in the assay on HOP-62 NSCLC; 42.7% in the assay with NCI-H460 lung; 109% in the assay with NCI-H522 lung. The growth in the assay with A549/ATCC NSCLC is 79.5%; in the assay on 786-0 renal it was 49.5%; with COLO 205 colon, 86.5%; in the assay on DU-145 prostate, 78.2%; in the assay on K-562 leukemia it was 110%; in the assay with MALME-3M melanoma, 60.7%. In addition, the growth in the assay on MDA-MB-231 breast was 78.2%; in the assay on RXF 393 renal, 61.1%; in the assay with SF-268 CNS, 79.4%; in the assay with SF-295 CNS, 97.9%; in the assay on SF-539 CNS it was 80.1%; with UACC-257 melanoma it was 105%. Besides, the growth in the assay with M14 melanoma was 94.7%; with HCT-15 colon it was 93.3%.

For the origin of these results see PubChem BioAssay (NCI).
